Here are results for seven compounds from PubChem BioAssay (Tox21).

Experiment [1] is described as follows: qHTS assay to identify small molecule agonists of the estrogen related receptor signaling pathway with the pleiotropic PPARgamma coactivator (PGC) (AID 1224823). In short, it runs like this:
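Luminescence from One-Glo reagent (30 min, room temperature) was read after 18 h compound treatment at 37 C of PGC/ERR cells plated 6 h beforehand; compounds delivered in DMSO by pin tool.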
For orientation: qHTS replaces the single test concentration by a dilution series.

A short description of experiment [2]: qHTS assay to identify small molecule antagonists of the estrogen related receptor (ERR) signaling pathway from Tox21 library - cell viability counter screen (AID 1224834). Also: nearly all actives have a fitted effect of over 30% in size. Also: potency is read from the fitted curve at half-maximal effect. In short, it runs like this: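 In this quantitative HTS format, ERR cells receive compounds in DMSO and are incubated for 17.5 h at 37 C. Live-cell protease activity is then detected with CellTiter-Fluor.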

For experiment [3], the target named is Luciferin 4-monooxygenase (Photinus pyralis) (UniProt P08659). The experiment in a line: qHTS assay to identify small molecule inhibitors of firefly luciferase (AID 1224835). Also: nearly all actives have a fitted effect of over 25% in size. Also: potency is read from the fitted curve at half-maximal effect. In short, it runs like this:
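Quantitative HTS format; KM concentrations of both substrates. Purified P. pyralis FLuc activity quantified from luminescence images.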

The target of experiment [4] is Nuclear receptor subfamily 1 group I member 3 (Homo sapiens) (UniProt Q14994). The experiment in a line: qHTS assay to identify small molecule antagonists of the constitutive androstane receptor (CAR) signaling pathway (AID 1224838). Also: nearly all actives have a fitted effect of over 40% in size. The essentials:
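CITCO-stimulated (50 nM final) HepG2 cells stably transfected with hCAR and CYP2B6-2.2kb luciferase were exposed to compounds at 15 concentrations for 24 h at 37 C/5% CO2. A luciferase reagent was added and luminescence recorded after 30 min.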

The target is the same in experiment [5]. The experiment can be described thus: qHTS assay to identify small molecule agonists of the constitutive androstane receptor (CAR) signaling pathway (AID 1224839). Also: nearly all actives have a fitted effect of over 15% in size. Also: potency is read from the fitted curve at half-maximal effect. In short, it runs like this:
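HepG2 cells stably expressing hCAR and a CYP2B6-2.2kb luciferase reporter were treated with compounds at 15 concentrations plus 0.75 uM PK11195 (final) for 24 h at 37 C; luminescence was read after ONE-Glo addition.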

Experiment [6] is described as follows: qHTS assay to identify small molecule antagonists of the estrogen related receptor signaling pathway with the pleiotropic PPARgamma coactivator (PGC) from Tox21 10K library - cell viability counter screen (AID 1224840; active = well fitted cell-killing curve with a large enough effect in the repeat runs, not every such curve was filed as active; also: nearly all actives have a fitted effect of over 40% in size). The essentials:
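Viability counter screen, PGC/ERR cells: 17.5 h compound exposure at 37 C, CellTiter-Fluor fluorescence endpoint.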

The nature of experiment [7]: qHTS assay to identify small molecule antagonists of the estrogen related receptor signaling pathway with the pleiotropic PPARgamma coactivator (PGC) from Tox21 10K library (AID 1224841; call rule not given here; also: actives are mostly falling curves and most rising ones were filed inactive; nearly all actives have a fitted effect of over 50% in size; also: potency is read from the fitted curve at half-maximal effect). The essentials:
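In the PGC/ERR line, DMSO solutions of test chemicals are pin-delivered to 2,000 cells/well six hours after dispensing. Following eighteen hours' incubation, One-Glo reagent is added and luminescence recorded.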

Experiment [8] can be described thus: qHTS assay to identify small molecule agonists of the estrogen related receptor signaling pathway with the pleiotropic PPARgamma coactivator (PGC) from Tox21 10K library (AID 1224842). Also: nearly all actives have a fitted effect of over 15% in size. Also: potency is read from the fitted curve at half-maximal effect. The essentials: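 PGC/ERR reporter cells (NTP line) were seeded 2,000 per well, rested 6 h at 37 C/5% CO2, then pin-dosed with compounds in DMSO for 18 h at 37 C; luciferase read by One-Glo luminescence after 30 min at room temperature.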

The target in experiment [9] is Thyrotropin receptor (Homo sapiens) (UniProt P16473). The experiment in a line: qHTS assay to identify small molecule agonists of the thyroid stimulating hormone receptor (TSHR) signaling pathway (AID 1224843; calls by dose curve; also: nearly all actives have a fitted effect of over 45% in size). In short, it runs like this:
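Compounds are titrated over 15 concentrations, in triplicate, onto TSHR-HEK293 cells seeded at 800/well. Plates sit 30 min at room temperature before cAMP-d2 and anti-cAMP cryptate are added; signal is read after a further hour.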

Experiment [10] is described as follows: qHTS assay to identify small molecule agonists of the hypoxia (HIF-1) signaling pathway - cell viability counter screen (AID 1224844; calls by dose curve; also: nearly all actives have a fitted effect of over 50% in size). In short, it runs like this: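 Same wells as the HIF-1 reporter screen; ME-180 cells carrying HRE-bla, 17 hr treatment at 37C; CellTiter-Glo luminescence read after 30 min at room temperature.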
Experiment [11] can be described thus: qHTS assay to identify small molecule agonists of H2AX (AID 1224845; active = well fitted activation curve with a large enough effect in the signal ratio in the repeat runs, not every such curve was filed as active; the % refers to the signal ratio). In short, it runs like this: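 Wild-type CHO-K1 cells plated overnight, then exposed 3 hr at 37C to compounds at 15 concentrations (0.76% DMSO). Lysed, then HTRF anti-pH2AX(S139)-cryptate/anti-H2AX-d2 detection after 24 hr at room temperature; emissions 665 and 620 nm.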
Experiment [12] can be described thus: qHTS assay to identify small molecule agonists of H2AX - cell viability counter screen (AID 1224847; calls by dose curve; also: nearly all actives have a fitted effect of over 30% in size; also: potency is read from the fitted curve at half-maximal effect). In short, it runs like this: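 Wild-type CHO-K1 cells (10% FBS medium) were plated overnight at 37C, exposed to compounds at 15 concentrations for 3 hr at 37C (0.76% DMSO final), and viability was read as CellTiter-Glo luminescence after 30 min at room temperature.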

Experiment [13] in a line: qHTS assay to identify small molecule antagonists of the estrogen related receptor (ERR) signaling pathway from Tox21 library (AID 1224848). Also: nearly all actives have a fitted effect of over 50% in size. Also: potency is read from the fitted curve at half-maximal effect. In short, it runs like this: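 First, 2,000 ERR cells per well were plated and held 6 h at 37 C/5% CO2. Next, compounds in DMSO were pinned in and left 18 h at 37 C. Finally, ONE-Glo was added and luminescence read after 30 min at room temperature.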

Experiment [14] can be described thus: qHTS RealTime-Glo MT Cell Viability Assay in HepG2 cells - 24 hour (AID 1224867). Also: nearly all actives have a fitted effect of over 50% in size. In short, it runs like this: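 Compound treatment began 5 h after plating HepG2 cells (600/well) with NanoLuc luciferase and prosubstrate. Plates stayed at 37 C for 40 h; luminescence was captured at six time points, 0 h through 40 h.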
Experiment [15] in a line: qHTS RealTime-Glo MT Cell Viability Assay in HEK293 cells - 32 hour (AID 1224868). In short, it runs like this:
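Quantitative high-throughput screen of the Tox21 10K library in HEK293: cells and RealTime-Glo reagents plated together, compound added at 5 h, luminescence monitored through 40 h at 37 C.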

Experiment [16] is described as follows: A CellTox Green Cytotoxicity Assay to monitor cytotoxicity in HEK293 cells - 0 hour (AID 1224869). Also: nearly all actives have a fitted effect of over 50% in size. In short, it runs like this: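 Homogeneous no-lysis format: HEK293 cell suspension mixed with CellTox Green reagent, seeded, incubated 5 h at 37 C/5% CO2, then dosed by pintool with compound in DMSO.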
A short description of experiment [17]: qHTS assay to identify small molecule agonists of the constitutive androstane receptor (CAR) signaling pathway - cell viability counter screen (AID 1224836). Also: nearly all actives have a fitted effect of over 45% in size. In short, it runs like this: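 HepG2 cells stably carrying hCAR and a CYP2B6-2.2kb reporter were plated 4 h, then given compounds at 15 concentrations plus PK11195 (final 0.75 uM). After 23 h at 37 C, viability was read by CellTiter-Fluor fluorescence.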

Experiment [18] in a line: qHTS assay to identify small molecule antagonists of the constitutive androstane receptor (CAR) signaling pathway - cell viability counter screen (AID 1224837). Also: nearly all actives have a fitted effect of over 45% in size. In short, it runs like this:
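In quantitative HTS format, compounds at 15 concentrations were applied to HepG2 cells double-transfected with hCAR and CYP2B6-2.2kb under 50 nM CITCO stimulation; live-cell protease activity was read after 23 hr via CellTiter-Fluor.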

Experiment [19] is described as follows: qHTS assay to identify small molecule agonists of the hypoxia (HIF-1) signaling pathway (AID 1224846; active = well fitted activation curve with a large enough effect in the signal ratio in the repeat runs, not every such curve was filed as active; the % refers to the signal ratio). In short, it runs like this:
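In ME-180 cells bearing an HRE-bla construct, 17 h treatment with DMSO-dissolved compounds at 37C was followed by CCF4-AM loading to quantify reporter induction.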

A short description of experiment [20]: qHTS assay to identify small molecule agonists of the estrogen related receptor (ERR) signaling pathway from Tox21 library (AID 1224849; calls by dose curve; also: nearly all actives have a fitted effect of over 15% in size). The conditions noted are these: ERR reporter cell line, ONE-Glo luciferase, 18 h; at 92.4 µM (top of the series). In short, it runs like this:
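Reporter cells (ERR, NTP source) treated with Tox21 10K compounds 18 h, 37 C. Readout: ONE-Glo luminescence, 30 min RT.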

Several values for one entry are separate records, joined by “and”; a condition that tells them apart may be missing. Identical values can stand only once. Results filed as inconclusive are left out. A structure can be active in one record and inactive in another. Activity calls are given as the source filed them. Unless noted, calls follow the shape of the dose curve; as a rule, active = well fitted curve in the direction sought with a large enough effect in the repeat runs; inconclusive = weak or mixed curves; inactive = no such curve, though single readings can be large; an effect the other way counts as inactive or inconclusive.
% is scaled to controls: 0 for no effect and ±100 for the full control effect.

Thyrotropin receptor (Homo sapiens), sequence (P16473 whole entry, looked up): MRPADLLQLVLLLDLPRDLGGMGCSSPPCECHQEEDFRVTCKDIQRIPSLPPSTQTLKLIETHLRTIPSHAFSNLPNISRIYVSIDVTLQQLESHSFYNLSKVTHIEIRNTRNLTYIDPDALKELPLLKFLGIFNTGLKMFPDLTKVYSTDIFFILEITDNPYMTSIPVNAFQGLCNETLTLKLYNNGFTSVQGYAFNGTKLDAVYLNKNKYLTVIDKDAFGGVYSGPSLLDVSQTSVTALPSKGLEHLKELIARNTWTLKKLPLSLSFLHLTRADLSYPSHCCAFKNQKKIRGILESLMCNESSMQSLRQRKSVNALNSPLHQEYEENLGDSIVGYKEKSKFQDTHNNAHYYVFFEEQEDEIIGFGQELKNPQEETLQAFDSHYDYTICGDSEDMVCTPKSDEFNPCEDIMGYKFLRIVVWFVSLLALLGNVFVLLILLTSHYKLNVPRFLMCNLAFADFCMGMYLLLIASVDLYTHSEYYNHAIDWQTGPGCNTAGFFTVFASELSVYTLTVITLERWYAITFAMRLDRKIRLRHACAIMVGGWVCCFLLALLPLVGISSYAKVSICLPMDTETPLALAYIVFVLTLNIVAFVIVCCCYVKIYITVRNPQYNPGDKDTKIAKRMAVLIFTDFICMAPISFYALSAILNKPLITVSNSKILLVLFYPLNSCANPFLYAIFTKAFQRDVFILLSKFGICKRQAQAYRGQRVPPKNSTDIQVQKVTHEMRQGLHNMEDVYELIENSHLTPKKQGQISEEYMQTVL
Luciferin 4-monooxygenase (Photinus pyralis), sequence (P08659 whole entry, looked up): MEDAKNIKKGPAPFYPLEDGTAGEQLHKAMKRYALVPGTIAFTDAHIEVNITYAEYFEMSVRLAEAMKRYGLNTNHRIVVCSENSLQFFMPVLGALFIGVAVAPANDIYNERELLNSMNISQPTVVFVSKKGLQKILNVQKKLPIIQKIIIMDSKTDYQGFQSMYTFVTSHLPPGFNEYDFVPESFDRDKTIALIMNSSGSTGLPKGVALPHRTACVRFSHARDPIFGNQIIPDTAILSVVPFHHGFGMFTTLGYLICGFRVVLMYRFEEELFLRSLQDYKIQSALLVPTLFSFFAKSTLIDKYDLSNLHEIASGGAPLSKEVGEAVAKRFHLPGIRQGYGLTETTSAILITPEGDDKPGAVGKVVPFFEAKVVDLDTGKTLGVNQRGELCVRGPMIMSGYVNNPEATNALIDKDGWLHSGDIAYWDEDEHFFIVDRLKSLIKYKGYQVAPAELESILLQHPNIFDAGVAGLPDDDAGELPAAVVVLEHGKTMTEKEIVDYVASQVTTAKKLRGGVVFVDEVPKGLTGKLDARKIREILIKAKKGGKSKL
Nuclear receptor subfamily 1 group I member 3 (Homo sapiens), sequence (Q14994 whole entry, looked up): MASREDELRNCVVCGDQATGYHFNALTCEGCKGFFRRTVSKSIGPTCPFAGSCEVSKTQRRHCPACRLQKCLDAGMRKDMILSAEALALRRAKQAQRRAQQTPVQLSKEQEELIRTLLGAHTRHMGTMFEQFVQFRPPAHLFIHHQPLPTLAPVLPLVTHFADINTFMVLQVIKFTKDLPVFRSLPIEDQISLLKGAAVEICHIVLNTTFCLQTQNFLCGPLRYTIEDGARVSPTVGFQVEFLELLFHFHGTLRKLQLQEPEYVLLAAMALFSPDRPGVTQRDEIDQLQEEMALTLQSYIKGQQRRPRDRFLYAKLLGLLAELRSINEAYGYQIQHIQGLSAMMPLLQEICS

With `NC(=O)N/N=C/c1ccc([N+](=O)[O-])o1`, the compound was called inactive in experiment [1] and in experiment [14]. Besides, the Potency entry in experiment [2] was “inactive and 27.3 µM (active)”; in experiment [7], 24.3 µM (active) and inactive; in experiment [13], “inactive and 48.6 µM (active)”. Besides, the Potency entry in [3], in experiment [4], in [5], in experiment [6], in [8] and in [9] was “inactive” throughout. The Potency entry in experiment [10], in experiment [11], in [12], in [15] and in [16] was “inactive” each time.
For `CCN(CC)CCOC(=O)c1ccc(N)cc1`, the compound was called inactive in experiment [1] and in experiment [14]. Moreover, the Potency entry in experiment [2], in experiment [3], in [17], in experiment [18], in experiment [4] and in experiment [5] was “inactive” throughout. The Potency entry in [6], in experiment [7], in [8], in experiment [9], in experiment [11] and in experiment [12] was “inactive” throughout. Moreover, the Potency entry in experiment [13], in experiment [15] and in [16] was “inactive” in each case.
Take `COc1ccccc1O`: the Potency entry in experiment [2], in experiment [3], in experiment [17], in experiment [18], in experiment [4] and in [5] was “inactive” throughout. Besides, the Potency entry in experiment [6], in experiment [9], in [10], in experiment [11], in experiment [12] and in [15] was “inactive” in each case. For the same compound, the Potency entry in experiment [16] is “inactive”. The call in experiment [19] and in [14] was inactive.
Regarding `Cc1cccc2ccccc12`, the Potency entry in experiment [2], in experiment [3], in experiment [17], in experiment [18], in experiment [4] and in [5] was “inactive” in each case. Also, the Potency result in experiment [6], in [7], in experiment [8], in experiment [9], in experiment [11] and in experiment [12] was “inactive” throughout. Moreover, the Potency result in [13], in experiment [15] and in [16] was “inactive” in each case. In addition, the compound was classed as inactive in experiment [19] and in experiment [14]. For the same compound, the activity change, positive = activation in experiment [20] was -5.59% (inactive) and 0.133% (inactive).
Regarding `Cc1ccc(O)c(-n2nc3ccccc3n2)c1`, the Potency entry in experiment [2], in experiment [17], in experiment [18], in experiment [4], in experiment [6] and in [7] was “inactive” throughout. The Potency entry in experiment [9], in [11], in experiment [13], in experiment [15] and in [16] was “inactive” in each case. The Potency in experiment [3] was 2.5 µM (active) and 1.59 µM (active) and 3.09 µM (active); in [5], 24.1 µM (active) and 21.7 µM (active) and 8.41 µM (active); in [8], 27.1 µM (active) and 8.63 µM (active) and 11.9 µM (active); in experiment [12], 100 µM (active) and 89.8 µM (active). Moreover, the compound was called inactive in experiment [19] and in experiment [14].
On to `CCCCNC(=O)NS(=O)(=O)c1ccc(N)cc1`, for which the Potency result in [2], in [3], in [17], in experiment [18], in [4] and in experiment [5] was “inactive” each time. The Potency result in experiment [6], in experiment [7], in experiment [8], in [9], in experiment [11] and in experiment [12] was “inactive” in each case. Also, the Potency result in experiment [13], in experiment [15] and in experiment [16] was “inactive” in each case. Further, the compound was classed as inactive in [19] and in experiment [14].
As for `OCCCc1ccccc1`, the Potency entry in experiment [2], in experiment [3], in [17], in experiment [18], in experiment [4] and in [5] was “inactive” throughout. Besides, the Potency entry in experiment [6], in experiment [7], in experiment [8], in [9], in experiment [11] and in experiment [12] was “inactive” each time. Also, the Potency result in [13], in [15] and in experiment [16] was “inactive” each time. The outcome in [19] and in [14] was inactive.
